# In the supplement of paper PMC3334620:
# Whole data set: some 33,000 sequences, median “E-score (-0.5 to 0.5)” near -0.032, cut for the highest 2% near 0.36. The list comes from a sample in which the highest values are over-represented; it also holds similar and randomly drawn sequences.
# Target: T1, Sko1 (UniProt Q02100)
# T1 sequence: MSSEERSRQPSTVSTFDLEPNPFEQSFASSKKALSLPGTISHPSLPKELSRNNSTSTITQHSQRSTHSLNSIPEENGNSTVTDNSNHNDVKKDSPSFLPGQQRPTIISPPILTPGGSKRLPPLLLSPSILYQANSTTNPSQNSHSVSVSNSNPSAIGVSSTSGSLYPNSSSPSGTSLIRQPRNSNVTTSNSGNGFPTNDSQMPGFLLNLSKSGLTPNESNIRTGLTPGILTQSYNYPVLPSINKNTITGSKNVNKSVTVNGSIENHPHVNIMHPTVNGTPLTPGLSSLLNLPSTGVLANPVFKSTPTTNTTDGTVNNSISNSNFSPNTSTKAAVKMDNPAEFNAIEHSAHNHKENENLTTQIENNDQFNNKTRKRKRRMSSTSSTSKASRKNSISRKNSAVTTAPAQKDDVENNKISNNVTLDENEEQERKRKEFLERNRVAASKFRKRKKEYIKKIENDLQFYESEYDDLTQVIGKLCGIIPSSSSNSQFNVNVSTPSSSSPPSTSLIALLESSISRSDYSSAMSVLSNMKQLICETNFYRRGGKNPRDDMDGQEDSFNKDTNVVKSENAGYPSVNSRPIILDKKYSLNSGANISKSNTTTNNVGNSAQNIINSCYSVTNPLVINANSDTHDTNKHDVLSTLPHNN
# Assay: PBM E-score (8-mer binding enrichment) (E-score (-0.5 to 0.5)); higher = stronger / more preferred TF binding
# Settings: protein concentration: 200 nM; construct: GST-full length
# In short: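 For each ungapped eight-base word taken together with its reverse complement, the Universal PBM Analysis Suite assigned an E-score. Binding data came from GST-tagged yeast transcription factors, applied at about 100-200 nM, on universal all-10-mer Agilent arrays made double-stranded by primer extension. Fluorescent anti-GST marked bound protein, and scans were normalised with masliner.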
row,Sequence,PBM E-score
1,GTTCCGCA,0.00536
2,CGACGTTC,-0.0745
3,GCTAGAGA,-0.0277
4,ATGTATTG,0.196
5,GTGACACA,0.145
6,ACGCAGAC,0.0967
7,ATGGACAC,0.0118
8,GAGAACCA,-0.127
9,CCATCATA,0.0672
10,AAGGTATT,0.131
11,ACACGGAG,-0.13
12,TAAACGGA,-0.0437
13,CTTCGCGC,0.217
14,ACGTCTTC,0.389
15,AGTACGTC,0.435
16,CCATTGAG,0.00857
17,CATCATCG,0.347
18,CTGATGTA,0.255
19,CATCCTGA,0.0812
20,GTGGTTAA,0.205
21,AACTTACC,-0.0258
22,ACGCACAA,0.262
23,ACGTGTTG,0.426
24,CTCATAGA,0.00332
25,CGACCGCA,-0.266

row,Sequence,PBM E-score
1,ACCTTCGT,0.0282
2,ACACGAGT,-0.0245
3,ACTGGTAT,-0.17
4,CGTGAGAA,0.117
5,GGTACGTA,0.454
6,CCGCGTCA,0.377
7,CGCCAGGC,-0.227
8,ACTACGGG,-0.221
9,CTGGTCTC,-0.342
10,CCTTTACG,0.278
11,CTCTTTCA,-0.0826
12,CTTAAGCA,-0.0027
13,ACTTTCGG,0.0182
14,AGGTCAAG,-0.193
15,CATTACGG,0.292
16,AATGACTA,0.0941
17,GTAATCTA,0.394
18,GGTACGCA,0.268
19,ACGCACGA,0.295
20,GACACGCA,0.284
21,CTGGCGCC,-0.181
22,AGGTGACA,0.118
23,CCACGCCC,-0.165
24,CTCATATA,0.0195
25,ATTTTACG,0.383

row,Sequence,PBM E-score
1,AGCCGCAG,-0.223
2,CGTTATTA,0.303
3,CTTTTTAA,0.112
4,CACGCAAG,0.3
5,GACGTCTA,0.358
6,GAGTAGCA,0.0153
7,CCGTGTTC,-0.0799
8,AACTGACG,0.363
9,CGCCCCAC,-0.0143
10,AAACAAGG,-0.131
11,CGTCATAG,0.483
12,GCACGTCA,0.477
13,ACGTGACG,0.462
14,GCTACGCA,0.294
15,CATCATCA,0.361
16,CCGGACTC,-0.16
17,CCGTAACG,-0.103
18,ATGGCAGG,-0.281
19,GTCGTCAC,0.41
20,TGACGCCA,0.453
21,AAAGACTA,0.026
22,GCGACGCC,-0.0621
23,AGACAGTA,0.0897
24,AGACTCAT,0.183
25,TTGTGAAA,0.119

row,Sequence,PBM E-score
1,CGTAAACA,0.374
2,ACACTCAG,-0.0491
3,GACACTGC,-0.0761
4,GCGTATGA,0.337
5,CGATTACG,0.448
6,CCGCCATC,-0.29
7,TAGCGCGA,-0.0664
8,GAGGTTCC,-0.182
9,CCGACGTA,0.415
10,AGATGTAA,0.256
11,AAACCTAG,-0.0586
12,CATACGCA,0.392
13,CCTGAGGC,-0.278
14,ATAATGAC,0.378
15,AAGTAGGG,-0.0549
16,AAAGATGG,-0.0167
17,AACGCAAC,0.289
18,AGCGTACA,0.0563
19,ACTTGTGG,-0.0685
20,AGAGCTGG,-0.228
21,CGAAGGGC,-0.104
22,GCCGTCGC,-0.133
23,TAGTATAA,0.24
24,TGACGCAA,0.483
25,ACGTACAG,0.415
